The text below walks through data of PMC7862700, “An all-to-all approach to the identification of sequence-specific readers for epigenetic DNA modifications on cytosine”.

Common to all, as to assay: DAPPL (digital affinity profiling via proximity ligation, sequencing); 10 mM Tris-HCl pH 7.5, 50 mM NaCl, 1 mM DTT, 4% glycerol, room temperature, 30 min; GST-TFs on glutathione beads, 16-mer random dsDNA library, 0.1% formaldehyde crosslink after washing; high values mean tight binding
One assay concerns the target T1, FLI1 (Homo sapiens, UniProt Q01543 1-452).
T1 sequence: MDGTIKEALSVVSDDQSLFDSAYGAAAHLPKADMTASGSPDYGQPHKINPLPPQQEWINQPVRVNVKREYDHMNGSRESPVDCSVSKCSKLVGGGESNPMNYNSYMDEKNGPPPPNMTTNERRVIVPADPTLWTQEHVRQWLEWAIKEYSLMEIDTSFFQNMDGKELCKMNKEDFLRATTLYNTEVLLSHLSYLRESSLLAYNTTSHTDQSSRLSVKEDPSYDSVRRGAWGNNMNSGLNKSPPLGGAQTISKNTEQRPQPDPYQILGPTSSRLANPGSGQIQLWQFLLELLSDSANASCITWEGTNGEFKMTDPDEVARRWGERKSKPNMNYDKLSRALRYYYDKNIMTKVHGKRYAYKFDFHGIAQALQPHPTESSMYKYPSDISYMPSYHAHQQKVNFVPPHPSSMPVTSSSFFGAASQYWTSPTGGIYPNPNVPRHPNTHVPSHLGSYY
Particulars: protein: recombinant; tags: N-terminal GST; dsDNA, one strand shown. A digest of the protocol:
(§1)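 Each value of binding signal is a hexamer's read frequency for a factor divided by the same hexamer's frequency in the tag-only sample. Barcoded, bead-captured GST fusions of human transcription factors made in yeast were pooled with that sample and incubated with 200 nmole of a random double-stranded 16-mer DNA library in Tris/NaCl/DTT/glycerol buffer at room temperature for 30 min. Washing, 0.1% formaldehyde crosslinking, proximity ligation, PCR and Illumina NextSeq500 sequencing followed.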

The next assay deals with T2, ELK1 (Homo sapiens, UniProt P19419 1-428).
T2 sequence: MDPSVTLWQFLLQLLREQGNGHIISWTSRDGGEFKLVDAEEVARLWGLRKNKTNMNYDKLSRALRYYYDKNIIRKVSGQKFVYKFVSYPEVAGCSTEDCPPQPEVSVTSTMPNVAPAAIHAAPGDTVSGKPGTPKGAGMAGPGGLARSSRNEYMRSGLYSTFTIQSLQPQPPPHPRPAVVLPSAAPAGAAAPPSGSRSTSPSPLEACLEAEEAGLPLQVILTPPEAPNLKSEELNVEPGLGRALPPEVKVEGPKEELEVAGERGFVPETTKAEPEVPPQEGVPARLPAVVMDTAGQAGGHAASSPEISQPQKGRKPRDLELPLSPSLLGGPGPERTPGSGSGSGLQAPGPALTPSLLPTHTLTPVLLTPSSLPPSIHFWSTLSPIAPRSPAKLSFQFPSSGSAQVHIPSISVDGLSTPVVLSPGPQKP
Conditions: protein: recombinant; tags: N-terminal GST; dsDNA, one strand shown. A digest of the protocol: as §1

The target in a further assay is T3, GABPA (Homo sapiens, UniProt Q06546 1-454).
T3 sequence: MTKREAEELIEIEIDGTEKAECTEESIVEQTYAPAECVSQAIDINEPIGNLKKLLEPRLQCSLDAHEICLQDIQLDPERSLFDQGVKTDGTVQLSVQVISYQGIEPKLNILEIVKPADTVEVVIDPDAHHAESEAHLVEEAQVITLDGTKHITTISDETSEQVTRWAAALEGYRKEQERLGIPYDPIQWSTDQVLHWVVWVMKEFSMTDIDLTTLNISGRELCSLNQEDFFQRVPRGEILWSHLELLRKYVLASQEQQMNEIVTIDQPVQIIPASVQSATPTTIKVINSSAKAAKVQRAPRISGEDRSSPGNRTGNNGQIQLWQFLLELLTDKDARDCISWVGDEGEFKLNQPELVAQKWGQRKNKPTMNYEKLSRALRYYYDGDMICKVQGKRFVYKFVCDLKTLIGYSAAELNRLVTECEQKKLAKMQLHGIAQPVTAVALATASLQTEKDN
Particulars: protein: recombinant; tags: N-terminal GST; dsDNA, one strand shown. A digest of the protocol:
as §1

The target of the next assay is T4, ERG (Homo sapiens, UniProt P11308 1-479).
T4 sequence: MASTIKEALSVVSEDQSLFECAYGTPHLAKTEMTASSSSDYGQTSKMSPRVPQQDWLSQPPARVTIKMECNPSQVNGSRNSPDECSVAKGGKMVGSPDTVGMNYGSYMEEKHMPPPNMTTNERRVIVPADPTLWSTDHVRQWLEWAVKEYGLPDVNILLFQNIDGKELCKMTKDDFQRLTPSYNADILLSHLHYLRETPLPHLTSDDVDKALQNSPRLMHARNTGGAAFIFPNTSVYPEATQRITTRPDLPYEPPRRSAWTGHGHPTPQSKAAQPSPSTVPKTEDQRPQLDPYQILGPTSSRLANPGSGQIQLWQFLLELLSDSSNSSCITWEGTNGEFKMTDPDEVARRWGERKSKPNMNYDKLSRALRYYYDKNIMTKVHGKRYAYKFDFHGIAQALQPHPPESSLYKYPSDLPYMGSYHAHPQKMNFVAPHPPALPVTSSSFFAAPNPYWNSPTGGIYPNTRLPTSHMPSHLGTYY
Conditions: protein: recombinant; tags: N-terminal GST; dsDNA, one strand shown. A digest of the protocol: as §1

A further assay deals with ELF1 (Homo sapiens, UniProt P32519 1-619). Particulars: protein: recombinant; tags: N-terminal GST; dsDNA, one strand shown. The essentials:
as §1

The next assay has as its target SPI1 (Homo sapiens, UniProt P17947 1-270). Conditions: protein: recombinant; tags: N-terminal GST; dsDNA, one strand shown. A digest of the protocol: as §1
The next assay has as its target SPIB (Homo sapiens, UniProt Q01892 1-262). Conditions: protein: recombinant; tags: N-terminal GST; dsDNA, one strand shown. The essentials: as §1
A further assay has as its target T5, FEV (Homo sapiens, UniProt Q99581 1-238).
T5 sequence: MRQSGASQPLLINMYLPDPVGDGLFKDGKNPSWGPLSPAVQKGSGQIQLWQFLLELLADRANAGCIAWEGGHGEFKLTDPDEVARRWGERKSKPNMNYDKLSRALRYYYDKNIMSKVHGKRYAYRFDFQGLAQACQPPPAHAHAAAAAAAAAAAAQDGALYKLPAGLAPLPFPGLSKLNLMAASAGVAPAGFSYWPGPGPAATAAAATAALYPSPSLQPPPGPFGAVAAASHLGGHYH
Conditions: protein: recombinant; tags: N-terminal GST; dsDNA, one strand shown. A digest of the protocol: as §1

The next assay addresses ETV5 (Homo sapiens, UniProt P41161 1-510). Particulars: protein: recombinant; tags: N-terminal GST; dsDNA, one strand shown. A digest of the protocol: as §1
In another assay the target is HSF1 (Homo sapiens, UniProt Q00613 1-529). Conditions: protein: recombinant; tags: N-terminal GST; chain copies: 3; dsDNA, one strand shown. The essentials: as §1
Chain of HSF1 (Q00613 whole entry): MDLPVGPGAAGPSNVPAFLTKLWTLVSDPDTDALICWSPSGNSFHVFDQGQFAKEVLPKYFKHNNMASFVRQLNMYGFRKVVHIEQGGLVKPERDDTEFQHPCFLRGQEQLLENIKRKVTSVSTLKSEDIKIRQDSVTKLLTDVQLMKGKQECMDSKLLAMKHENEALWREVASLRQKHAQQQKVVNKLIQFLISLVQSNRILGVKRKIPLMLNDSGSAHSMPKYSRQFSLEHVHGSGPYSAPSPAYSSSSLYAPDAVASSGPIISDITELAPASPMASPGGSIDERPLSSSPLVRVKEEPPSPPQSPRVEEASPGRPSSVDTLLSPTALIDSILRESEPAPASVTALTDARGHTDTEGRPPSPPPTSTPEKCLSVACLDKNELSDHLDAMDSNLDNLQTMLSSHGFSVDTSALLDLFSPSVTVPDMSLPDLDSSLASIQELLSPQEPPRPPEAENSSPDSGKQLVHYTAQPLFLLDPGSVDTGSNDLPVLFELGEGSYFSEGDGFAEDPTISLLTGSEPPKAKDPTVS
A further assay addresses ELF4 (Homo sapiens, UniProt Q99607 1-663). Conditions: protein: recombinant; tags: N-terminal GST; dsDNA, one strand shown. The essentials: as §1
The target of the next assay is T6, ELF3 (Homo sapiens, UniProt P78545 1-371).
T6 sequence: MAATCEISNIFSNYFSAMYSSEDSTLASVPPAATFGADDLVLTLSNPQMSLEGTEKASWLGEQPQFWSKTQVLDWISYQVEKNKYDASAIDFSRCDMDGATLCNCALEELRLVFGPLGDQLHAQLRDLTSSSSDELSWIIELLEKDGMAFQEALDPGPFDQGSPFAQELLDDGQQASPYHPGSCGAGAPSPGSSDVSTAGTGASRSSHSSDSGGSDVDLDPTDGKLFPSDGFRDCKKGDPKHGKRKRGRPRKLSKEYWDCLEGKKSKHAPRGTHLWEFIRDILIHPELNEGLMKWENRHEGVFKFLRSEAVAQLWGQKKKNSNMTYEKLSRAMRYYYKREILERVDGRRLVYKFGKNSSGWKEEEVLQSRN
Conditions: protein: recombinant; tags: N-terminal GST; dsDNA, one strand shown. A digest of the protocol:
as §1

A further assay addresses ETV1 (Homo sapiens, UniProt P50549 1-477). Conditions: protein: recombinant; tags: N-terminal GST; dsDNA, one strand shown. The essentials:
as §1

Chain of ETV5 (P41161 whole entry): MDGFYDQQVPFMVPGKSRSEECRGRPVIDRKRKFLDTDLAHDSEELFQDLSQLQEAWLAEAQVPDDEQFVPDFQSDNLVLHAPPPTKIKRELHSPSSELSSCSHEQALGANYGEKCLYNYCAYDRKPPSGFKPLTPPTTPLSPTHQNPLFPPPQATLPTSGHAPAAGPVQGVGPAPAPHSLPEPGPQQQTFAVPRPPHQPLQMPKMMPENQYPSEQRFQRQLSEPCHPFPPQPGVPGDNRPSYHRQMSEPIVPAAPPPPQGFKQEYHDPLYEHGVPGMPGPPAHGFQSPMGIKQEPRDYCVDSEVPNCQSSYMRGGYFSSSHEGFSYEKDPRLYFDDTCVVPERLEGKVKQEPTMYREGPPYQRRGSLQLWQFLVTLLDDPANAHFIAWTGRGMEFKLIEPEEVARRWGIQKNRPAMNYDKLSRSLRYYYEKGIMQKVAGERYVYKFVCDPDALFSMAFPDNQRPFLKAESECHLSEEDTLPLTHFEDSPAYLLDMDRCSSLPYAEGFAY
Chain of ELF1 (P32519 whole entry): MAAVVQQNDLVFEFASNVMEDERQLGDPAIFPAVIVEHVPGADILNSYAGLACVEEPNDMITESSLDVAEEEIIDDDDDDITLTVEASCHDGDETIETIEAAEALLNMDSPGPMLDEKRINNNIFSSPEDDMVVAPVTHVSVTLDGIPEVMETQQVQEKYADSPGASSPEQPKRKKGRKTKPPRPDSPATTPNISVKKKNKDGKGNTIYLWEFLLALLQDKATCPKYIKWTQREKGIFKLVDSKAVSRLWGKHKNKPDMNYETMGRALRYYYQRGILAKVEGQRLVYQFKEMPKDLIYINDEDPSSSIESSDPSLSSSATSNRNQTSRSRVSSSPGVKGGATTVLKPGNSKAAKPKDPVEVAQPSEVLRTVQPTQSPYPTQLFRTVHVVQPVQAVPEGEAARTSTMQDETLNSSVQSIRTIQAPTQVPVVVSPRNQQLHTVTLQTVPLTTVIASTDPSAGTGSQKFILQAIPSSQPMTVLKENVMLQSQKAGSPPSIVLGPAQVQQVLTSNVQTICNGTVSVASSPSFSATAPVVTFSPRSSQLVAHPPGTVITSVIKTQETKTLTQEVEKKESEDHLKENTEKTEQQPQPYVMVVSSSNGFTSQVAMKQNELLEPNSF
Chain of ELF4 (Q99607 whole entry): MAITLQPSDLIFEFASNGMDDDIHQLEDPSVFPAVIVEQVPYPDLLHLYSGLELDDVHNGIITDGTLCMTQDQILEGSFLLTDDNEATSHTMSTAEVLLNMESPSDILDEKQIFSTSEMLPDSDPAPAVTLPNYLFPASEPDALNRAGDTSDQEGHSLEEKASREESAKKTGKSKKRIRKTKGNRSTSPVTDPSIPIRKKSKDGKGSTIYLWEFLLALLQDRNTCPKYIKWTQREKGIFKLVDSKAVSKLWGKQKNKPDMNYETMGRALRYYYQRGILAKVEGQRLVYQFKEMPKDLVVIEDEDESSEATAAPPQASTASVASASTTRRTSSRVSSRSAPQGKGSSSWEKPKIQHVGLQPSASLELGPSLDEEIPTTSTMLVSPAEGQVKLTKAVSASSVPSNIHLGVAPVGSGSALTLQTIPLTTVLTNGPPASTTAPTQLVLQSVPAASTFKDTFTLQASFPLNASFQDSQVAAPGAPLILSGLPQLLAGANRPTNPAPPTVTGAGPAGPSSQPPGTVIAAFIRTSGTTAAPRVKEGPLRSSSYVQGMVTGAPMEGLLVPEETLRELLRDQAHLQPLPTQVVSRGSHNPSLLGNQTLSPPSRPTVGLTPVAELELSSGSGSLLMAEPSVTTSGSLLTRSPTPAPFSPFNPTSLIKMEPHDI
Chain of SPIB (Q01892 whole entry): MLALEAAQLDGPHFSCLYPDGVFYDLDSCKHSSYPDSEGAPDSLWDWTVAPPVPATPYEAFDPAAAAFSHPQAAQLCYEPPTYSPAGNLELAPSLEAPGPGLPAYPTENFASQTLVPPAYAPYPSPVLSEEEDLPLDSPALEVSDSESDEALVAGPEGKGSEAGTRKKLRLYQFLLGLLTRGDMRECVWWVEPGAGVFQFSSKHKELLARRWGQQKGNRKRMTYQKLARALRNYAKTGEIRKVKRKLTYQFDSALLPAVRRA
Chain of ETV1 (P50549 whole entry): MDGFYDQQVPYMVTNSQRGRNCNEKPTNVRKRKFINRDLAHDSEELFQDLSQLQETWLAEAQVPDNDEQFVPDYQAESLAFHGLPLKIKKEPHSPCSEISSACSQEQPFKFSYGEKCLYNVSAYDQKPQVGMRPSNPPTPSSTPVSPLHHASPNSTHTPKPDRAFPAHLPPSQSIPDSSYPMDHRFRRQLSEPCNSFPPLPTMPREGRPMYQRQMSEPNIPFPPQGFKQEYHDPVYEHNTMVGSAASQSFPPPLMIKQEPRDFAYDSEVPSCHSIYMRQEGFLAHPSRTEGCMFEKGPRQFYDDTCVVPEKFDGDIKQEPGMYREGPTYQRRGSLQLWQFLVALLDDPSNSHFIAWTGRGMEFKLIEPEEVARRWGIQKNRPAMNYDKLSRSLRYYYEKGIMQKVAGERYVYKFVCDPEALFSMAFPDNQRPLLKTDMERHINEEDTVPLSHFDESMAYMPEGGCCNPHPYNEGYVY

As to AATGGA, the binding signal with FLI1 was 1.01 fold enrichment (6-mer frequency, TF over GST control); with ELK1, 1.01 fold enrichment (6-mer frequency, TF over GST control); in the assay with GABPA, 1.01 fold enrichment (6-mer frequency, TF over GST control); with ERG, 1.06 fold enrichment (6-mer frequency, TF over GST control); with ELF1 it was 1.03 fold enrichment (6-mer frequency, TF over GST control); with SPI1 it was 1.06 fold enrichment (6-mer frequency, TF over GST control). The binding signal is 1.06 fold enrichment (6-mer frequency, TF over GST control) with SPIB; 1.09 fold enrichment (6-mer frequency, TF over GST control) in the assay with FEV; 1.05 fold enrichment (6-mer frequency, TF over GST control) with ETV5; 1.12 fold enrichment (6-mer frequency, TF over GST control) in the assay with HSF1; 1.08 fold enrichment (6-mer frequency, TF over GST control) in the assay with ELF4; 1.05 fold enrichment (6-mer frequency, TF over GST control) in the assay with ELF3. Further, in the assay with ETV1, the binding signal is 1.07 fold enrichment (6-mer frequency, TF over GST control).
